From PubChem
In the library only some 6% were active in any assay of this set; here they are far more common.
D3 ag: qHTS of D3 Dopamine Receptor Agonist: qHTS. D(3) dopamine receptor (Homo sapiens), P35462. D3R DiscoveRx beta-arrestin cells, luminescence, 90 min. max activation, %. actives 0.58% (n = 410,000). AID 652048, 2013; in the data active = max activation above about 30%; note: 0% is about no effect
Target sequence (P35462 whole entry, looked up): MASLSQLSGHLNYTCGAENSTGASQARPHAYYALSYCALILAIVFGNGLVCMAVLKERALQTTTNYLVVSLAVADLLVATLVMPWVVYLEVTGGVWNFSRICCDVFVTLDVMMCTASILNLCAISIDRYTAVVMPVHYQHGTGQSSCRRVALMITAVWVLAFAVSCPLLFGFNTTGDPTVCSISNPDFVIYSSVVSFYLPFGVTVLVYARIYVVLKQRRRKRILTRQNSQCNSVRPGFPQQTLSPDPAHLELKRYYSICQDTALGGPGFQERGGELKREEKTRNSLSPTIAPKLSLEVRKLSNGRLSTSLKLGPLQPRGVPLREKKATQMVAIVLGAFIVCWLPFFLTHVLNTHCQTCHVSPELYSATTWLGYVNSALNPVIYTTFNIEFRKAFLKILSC
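Cells at 1500/well, incubated overnight, then treated with pinned compounds (dopamine as control) for 90 min at 37 degrees C. DiscoveRx reagent added for 30 - 60 minutes at room temperature; luminescence read.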
D3 antag: qHTS of D3 Dopamine Receptor Antagonist: qHTS. D(3) dopamine receptor (Homo sapiens), P35462. D3R cells, DiscoveRx beta-arrestin luminescence, antagonist mode; stronger effect = lower value. max response, negative = inhibition, %. actives 2.5% (n = 360,000). AID 652054, 2013; in the data active = max response below about -50%; inconclusive = no clear call, values can overlap the other calls; note: % is set by controls: 0 for no effect and ±100 for the full control effect
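Cells expressing the human receptor were seeded at 1500 cells/well, incubated overnight at 37 degrees C in 5% CO2, then exposed to library compounds with dopamine controls for 90 minutes at 37 degrees C before luminescent detection.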
D1 agonist: Allosteric Agonists of the Human D1 Dopamine Receptor: qHTS. AID 504660, 2011. HEK293 T-REx D1 cells, calcium flux, agonist mode. actives 1% (n = 360,000). activation, % at 2 µM. D(1A) dopamine receptor (Homo sapiens), P21728; in the data active = activation above about 30%; note: 0% is about no effect
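Inducible HEK293 T-REx D1 cells, force-coupled to calcium signalling, were plated at 4000 cells/well with tetracycline and held overnight at 30 C. After no-wash calcium dye loading, compound-evoked calcium rise over 180 s flagged agonists.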
D1 antagonist: Antagonist of Human D 1 Dopamine Receptor: qHTS; actives 3.2% (n = 360,000); HEK293 TREx D1 cells, calcium flux, dopamine EC80; stronger effect = lower value; activity change, negative = inhibition, % at 10 µM; D(1A) dopamine receptor (Homo sapiens), P21728; in the data active = activity change below about -30%; note: % is set by controls: 0 for no effect and ±100 for the full control effect
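Cells carrying a force-coupled, tetracycline-inducible human D1 receptor report calcium flux. Each well gets a 10 s baseline, compound with 180 s monitoring, then an EC80 dopamine stimulus with a second 180 s kinetic read.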
D1 potentiator: Potentiators of Human D1 Dopamine Receptor: qHTS; D(1A) dopamine receptor (Homo sapiens), P21728; HEK293 TREx D1 cells, calcium flux, dopamine EC20 potentiation; potentiation, % at 10 µM; actives 0.036% (n = 360,000); AID 504651, 2011; in the data active = potentiation above about 30%; note: 0% is about no effect
An asterisk follows results filed as active; ? = inconclusive; . = not tested or not shown.

SMILES | D3 ag | D3 antag | D1 agonist | D1 antagonist | D1 potentiator
Cc1cccc(C2CC(=O)Oc3c2c(=O)oc2ccccc32)c1 (stereo not drawn) | -13.5 | . | -0.2 | 9.3 | 2.1
Clc1ccccc1CNC1CN2CCC1CC2 (stereo not drawn) | 4.2 | 4.1 | 8.4 | -13.4 | -8.6
Fc1ccc2c(c1)nnn2C1CCN(Cc2nnnn2CCc2ccccc2)CC1 | -9.1 | -74.7* | 0.6 | -9.1 | -6.8
O=C(COc1ccc(Br)cc1)Nc1ccc(Cl)cc1C(=O)c1ccccc1 | 4.3 | . | 3.0 | 3.0 | 1.1
CCOP(=S)(OCC)SCSc1ccc(Cl)cc1 | 48.0* | . | . | . | .
CN1CCN(CCOC2c3ccccc3CSc3ccc(Cl)cc32)CC1 (stereo not drawn) | -33.0 | -90.0* | 29.6 | -18.1 | -11.1
Cc1ccc(C(=O)N[C@@H](C)CN2C3=NC[C@@H](Cc4ccccc4)N3C[C@H]2Cc2ccc(O)cc2)cc1Br | -53.0 | -70.4* | -0.8 | -44.1* | -5.8
CCOC(=O)[C@]12Cc3ccc(C)cc3[C@H]1N(C1CCCCC1)C(=O)c1cc(OC)ccc12 | -10.2 | ? | . | . | .
FC(F)(F)c1cccc(N2CCNCC2)c1 | . | . | 4.4 | -31.9* | -3.1
C=CCC1([C@H](C)CCC)C(=O)NC(=O)NC1=O | -13.0 | . | . | . | .
CCCC1=Nc2cc(C(=O)NCCCN(CC)CC)ccc2Sc2ccccc21 | -17.7 | . | 20.2 | 11.3 | -3.0
CCN1C(=O)/C(=C/c2ccc3c(c2)CCN3CCCCl)C(=O)NC1=S | 5.3 | 18.2 | 3.9 | 1.2 | 0.2
C[n+]1c(-c2ccccc2)cc(CCCCc2cc(-c3ccccc3)[n+](C)c(-c3ccccc3)c2)cc1-c1ccccc1 | -21.6 | -73.5* | -0.2 | 12.5 | 7.8
COc1cccc(C(=O)C2CN(C)CC2c2ccc(Cl)cc2)c1 (stereo not drawn) | -16.4 | -17.1 | 11.6 | -4.3 | -7.6
CN1CCN(c2oc(-c3ccc(COc4ccccc4)o3)nc2C#N)CC1 | -0.1 | . | -1.4 | -8.8 | -1.5
CC(C)CCNC(=O)c1c(N)n(Cc2ccc3c(c2)OCO3)c2nc3ccccc3nc12 | 34.9* | 21.6 | 1.2 | 4.9 | -6.4
Cn1c(=O)n(C)c2cc(CNCCc3ccccc3)ccc21 | -24.9 | . | 11.5 | -14.6 | -0.9
Cc1ccc(C(=O)N[C@@H](C)CN2C3=NC[C@H](Cc4ccccc4)N3C[C@H]2Cc2ccc(O)cc2)cc1Br | -22.9 | -27.2 | 0.1 | -65.2* | -12.3
CN1c2ccc([N+](=O)[O-])cc2CC2(C(=O)NC(=O)N(c3ccc(Br)cc3)C2=O)C1c1ccccc1 (stereo not drawn) | -5.9 | -50.6* | 3.4 | 1.8 | -1.4
CCCCn1c(O)c(/C=C/C=Nc2ccccc2)c(=O)[nH]c1=O | 4.0 | -2.8 | 70.8* | 1.6 | -2.5
COc1ccccc1N1CCN(Cc2c(F)cccc2Cl)CC1 | -3.5 | 0.0 | 3.1 | 3.9 | -3.8
Clc1ccc(C(OCCN2CCCCC2)c2ccccc2)cc1 (stereo not drawn) | -93.3 | -17.8 | 8.6 | -15.6 | -4.5
C/C=C(\CC)C(=O)NC(N)=O | 1.1 | . | . | . | .
C=CCn1c(O)c(C(CC)=NCc2ccc3c(c2)OCO3)c(=O)[nH]c1=O | 3.5 | -9.0 | 2.3 | -16.5 | -4.2
CC[C@H]1C[C@H]2[C@@H]3CCC4=CC(=O)CC[C@@H]4[C@H]3CC[C@]2(C)[C@H]1O | -12.7 | . | . | . | .
SMILES | D3 ag | D3 antag | D1 agonist | D1 antagonist | D1 potentiator
CCOC(=O)C1=C[C@@H](OC(CC)CC)[C@H](NC(C)=O)[C@@H](N)C1 | 11.3 | . | . | . | .
N#CN | 9.3 | . | . | . | .
COc1ccc2c(c1O)-c1c(OC)c(OC)cc3c1[C@H](C2)N(C)CC3 | 0.0 | 0.0 | -0.3 | -62.7* | -6.3
COc1ccccc1N1CCN(Cc2cc(C)c(C)cc2O)CC1 | -15.7 | -84.5* | 0.4 | -4.7 | -7.7
COc1cc2[nH]c(C(=O)N3CCC4(CC3)OCCO4)cc2c(OC)c1OC | -7.2 | -83.8* | 1.4 | -8.8 | -0.3
Cc1[nH]c2ccccc2c1CCNCc1ccco1 | -7.6 | -6.2 | 10.9 | -40.7* | -2.7
COc1cc(C2c3cc4c(cc3CC3COC(=O)C32)OCO4)cc(OC)c1OC (stereo not drawn) | -22.0 | -20.7 | . | . | .
CN(N=O)c1cc(O)ccc1O | . | . | 2.7 | -2.4 | -3.5
c1ccc(CN2CCN(Cc3ccc4ccccc4c3)CC2)cc1 | -15.2 | -69.3* | 1.8 | -12.4 | -6.2
CN(C)c1cccc(CN2CCN(c3ccccc3)CC2)c1 | -12.1 | -85.2* | . | . | .
C=C1C(=O)O[C@@H]2C[C@@H](C)[C@@H]3C4OC4C(=O)[C@@]3(C)[C@@H](O)[C@H]12 (stereo partly drawn) | -22.5 | -91.1* | 0.9 | -2.6 | 0.2
COc1ccccc1N1CCN(Cc2ccccc2)CC1 | -4.9 | -112.8* | 0.3 | -16.8 | -9.3
O=C(Nc1ccc2c(c1)OCCO2)c1cccn(Cc2cccc(F)c2)c1=O | -8.1 | . | 1.4 | . | 1.9
CN1CCN(Cc2ccc(Br)s2)CC1 | -29.5 | -77.4* | 1.0 | 0.7 | -1.9
CC(C)C(Br)C(=O)NC(N)=O (stereo not drawn) | 13.6 | . | . | . | .
CCOP(=O)(OCC)C(NC(=O)c1ccc(Cl)cc1)=C(Cl)Cl | -1.8 | 10.8 | -1.7 | 3.0 | 1.3
CO[C@H]1[C@@H](O)C[C@H](O[C@H]2[C@@H](O)C[C@H](O[C@H]3[C@@H](O)C[C@H](O[C@H]4CC[C@@]5(C)[C@H](CC[C@@H]6[C@@H]5C[C@@H](O)[C@]5(C)[C@@H](C7=CC(=O)OC7)CC[C@]65O)C4)O[C@@H]3C)O[C@@H]2C)O[C@@H]1C | 9.7 | . | . | . | .
COc1ccccc1N1CCN(Cc2cccc(Br)c2)CC1 | -21.1 | -100.2* | -2.1 | -27.2 | -10.7
c1ccc2[nH]c(CCNC3CCCCC3)nc2c1 | -4.5 | -52.8* | 3.1 | 40.4 | 0.3
Cc1ccc2nc(N3CCN(C)CC3)[nH]c2c1 | -1.8 | ? | 4.3 | -16.7 | 4.5
COc1cc([C@@H]2c3cc4c(cc3[C@@H](O)[C@H]3COC(=O)[C@H]23)OCO4)cc(OC)c1O | -9.7 | . | . | . | .
